The source of these data is PubChem BioAssay (NCI).

The panel holds about 83,000 compounds, 20% with a hit somewhere; the sample as a whole holds those more often.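 Plates (96-well) were seeded with cells, treated with compound at one concentration, and incubated for 48 hours before percent growth was determined.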 A number with no mark means an inactive call. The source made the active and inactive calls. How the source made its calls: active means growth percent below 10; inactive means the rest.

This assay deals with NCI-H23 lung. Put plainly: NCI-60 one-dose screen, 48 h (100 = growth as untreated, 0 = no growth, -100 = all killed). The settings on record: 10 µM unless noted.
For the compound `Cc1ccc(/C=C/C(=O)c2ccc(F)cc2)s1`, the growth is 85%.

Consider `O=C1Nc2ccc(Cl)cc2/C1=C/c1cccs1`, for which the growth was 88.9%.

Turning to `N=C1c2nc3n(c2C(=O)c2nc4n(c21)CCCCC4)CCCCC3`, the growth is 97.3%.

Turning to `O=C(c1ccccc1)c1ccc(Oc2ccc([N+](=O)[O-])cc2[N+](=O)[O-])cc1`, the growth was 86.2%.

For `CC[C@H]1CN2CCc3cc(OC)c(OC)cc3C2C[C@@H]1CC1NCCc2cc(OC)c(OC)cc21` (some centres undefined), the growth was -34.3% (active).

For `O=C(/C=C/c1cccc(O)c1)c1cccc(-n2cc(-c3ccccc3)[nH]c2=O)c1`, the growth was 14.4%.

As to `CCOC(=O)Nc1cc(-c2ccc(C)c(NS(C)(=O)=O)c2)nn2c(C)nnc12`, the growth was 18%.

In the case of `C1CCC(C(CC2CCCCN2)C2CCCCC2)CC1` (centres undefined), the growth is 9.26% (active).

As for `C[C@H]1c2cccc(O)c2C(O)=C2C(=O)[C@]3(O)C(O)=C(C(N)=O)C(=O)[C@@H](N(C)C)[C@@H]3[C@@H](O)[C@@H]21`, the growth is 41.5%.

Turning to `COc1ccc(C(=O)COc2cccc(/C=C3\COc4ccc5ccccc5c4C3=O)c2)cc1`, the growth is 59.5%.

Take `CN1CCC[C@@H]1CCO[C@](C)(c1ccccc1)c1ccc(Cl)cc1`: the growth was 79.9%.

Take `C=CCNC(=O)/C(=C/c1cccc([N+](=O)[O-])c1)NC(=O)c1ccccc1`: the growth was 98.6%.

With `CCc1ccc(-c2nc(SCC(=O)NC3CCCCC3)n[nH]2)cc1`, the growth is 55%.

Take `Cc1cc2ccccn2c1C(=O)c1ccc(C(=O)c2ccccc2)cc1`: the growth is 84%.

As for `C[N+]1(C)C2CC[C@@H]1CC(OC(=O)C(O)c1ccccc1)C2` (some centres undefined), the growth was 95.9%.

As to `CC(C)Sc1nc(-c2ccc(Br)cc2)c(C#N)c(N2CCCCC2)n1`, the growth is 110%.

Regarding `CCOC(=O)c1sc(NC(=O)COc2cccc(/C=C3\CCc4cc(OC)ccc4C3=O)c2)nc1C`, the growth was 89.5%.

On to `Nc1ccc(Oc2c(F)c(F)c(Oc3ccc(N)cc3)c(F)c2F)cc1`, for which the growth was 96.5%.

Turning to `CC12CCC3C(=CCc4cc(O)ccc43)C1CCC2=O` (centres undefined), the growth is 103%.

`COc1cccc(C2=NN(C(C)=O)C(c3cc(OC)c(OC)c(OC)c3)C2)c1` (centres undefined): the growth is 52%.

For the compound `Cc1ccc(S(=O)(=O)NCCN2c3nc4ccccc4cc3Sc3cc4ccccc4nc32)cc1`, the growth was 56.9%.

On to `COc1cc(-c2nc3nc4sc(C)c(C)c4c(=O)n3[nH]2)cc(OC)c1OC`, for which the growth was 94.1%.

For `O=C(CNc1ccc2c(c1)C(=O)c1ccccc1C2=O)Nc1ccc2c(c1)C(=O)c1ccccc1C2=O`, the growth is -70.5% (active).

In the case of `CC(C)=CCNc1ncnc2c1ncn2C1OC(COP(=O)(O)O)C(O)C1O` (centres undefined), the growth is 57.8%.

For the compound `CCCCc1ccc(C(N)=O)nc1`, the growth is 102%.

As to `Oc1ccccc1/C=N/N1CCCCCC1`, the growth is 101%.

For the compound `CCOc1nc(-c2ccco2)n2nc(-c3ccco3)cc2n1`, the growth was 107%.

Turning to `Cc1onc(-c2ccccc2Cl)c1C(=O)N[C@@H]1C(=O)N2[C@@H]1SC(C)(C)[C@@H]2C(=O)O`, the growth was 112%.

On to `O=C(Nc1ccccc1)P(=O)(O)c1ccccc1`, for which the growth was 94%.

As to `CC(C)CC1NC(=O)C(CCCN)NC(=O)C(C(C)C)NC(=O)C2CCCN2C(=O)C(Cc2ccccc2)NC(=O)C(CC(C)C)NC(=O)C(CCCN)NC(=O)C(C(C)C)NC(=O)C2CCCN2C(=O)C(Cc2ccccc2)NC1=O` (centres undefined), the growth was -75.9% (active).

For the compound `Cc1nn(-c2nc3ccccc3s2)c(C)c1Oc1ccccc1O`, the growth was 109%.

For `O=C(/C=C/c1ccc([N+](=O)[O-])cc1)c1ccc2c3c(cccc13)CC2`, the growth is 67.9%.

Take `O=C(N/N=C/c1cccc([N+](=O)[O-])c1)c1ccc(Br)o1`: the growth was 102%.

Consider `CCN(Cc1cccc(S(=O)(=O)[O-])c1)c1ccc(C(=C2C=CC(=[N+](CC)Cc3cccc(S(=O)(=O)O)c3)C=C2)c2ccccc2S(=O)(=O)O)cc1`, for which the growth was 97.3%.

With `c1ccc2nc(N/N=C3\CCCCC3C3CCCCC3)ccc2c1` (centres undefined), the growth is 40.1%.

Take `COc1ccc2nc(N/N=C(\C)c3ccccn3)cc(C)c2c1`: the growth is 19.8%.

On to `O=C(c1ccc(Cl)cc1)c1ccc(Cl)cc1`, for which the growth is 104%.

With `C[C@]12CC[C@H](O)CC1=CC[C@@H]1[C@@H]2CC[C@]2(C)C(c3cccnc3)=CC[C@@H]12`, the growth was 68.3%.

`Cc1cc(C)c(C(=O)c2cccs2)c(C)c1`: the growth was 100%.
